# Source: PubChem BioAssay
# Giardia FBPA inh-1 – blocks Giardia fructose-bisphosphate aldolase activity. actives 0.71% (n = 290,000). AID 2451. A8B2U2. Potency, µM (top dose mostly 59.6 µM), without a hit: top-dose activity, negative = inhibition, usual class: inhibitors. purified Giardia FBPA; note: nearly all actives have a fitted effect of over 55% in size
# Target sequence (A8B2U2 whole entry, looked up): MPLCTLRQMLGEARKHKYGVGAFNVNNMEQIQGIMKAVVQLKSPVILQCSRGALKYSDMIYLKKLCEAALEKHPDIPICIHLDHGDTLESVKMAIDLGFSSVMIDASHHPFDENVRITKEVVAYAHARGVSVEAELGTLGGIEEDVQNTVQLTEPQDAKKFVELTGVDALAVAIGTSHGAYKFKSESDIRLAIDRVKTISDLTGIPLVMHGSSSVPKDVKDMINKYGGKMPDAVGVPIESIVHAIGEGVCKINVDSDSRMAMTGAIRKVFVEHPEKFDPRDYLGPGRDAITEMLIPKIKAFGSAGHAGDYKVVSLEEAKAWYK
#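 Giardia FBPA (40 nM reagent) was preincubated 10 min at RT with compound (up to 57.5 uM final), then substrate plus GAPDH/TPI/NAD/arsenate coupling system with diaphorase/resazurin was added; resorufin fluorescence (525/598 nm) was read after 20 min.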
# Sm TGR inh – S. mansoni TGR enzyme inhibition; actives 3% (n = 360,000); Potency, µM (titrated, usually from 114 µM), without a hit: top-dose activity change, negative = inhibition, hits mostly inhibitors; purified TGR, DTNB reduction, TNB absorbance 405 nm; AID 485364; note: nearly all actives have a fitted effect of over 60% in size
#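 First, TGR (20 nM dispensed) and NADPH were mixed with compound. Second, a 15 min room-temperature incubation followed. Third, further NADPH and then DTNB were added to start the reaction. Finally, TNB absorbance was monitored kinetically.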
# Tb PYK inh – inhibitors of Trypanosoma brucei pyruvate kinase | AID 624173 | actives 0.12% (n = 410,000) | TbPYK enzyme, Kinase-Glo Plus ATP luminescence, 45 min | Potency, µM (titrated, usually from 76.8 µM), for inactives: at the top dose activity, negative = inhibition, usual class: inhibitors; note: nearly all actives have a fitted effect of over 50% in size
#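 Enzyme and substrate buffer are dispensed first and compound is pin-transferred. ADP at 130 uM final then starts the reaction, which runs 45 min at room temperature. Detection reagent is added for 10 min before luminescence is imaged.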
# RE007 growth inh – less growth of the S. pombe RE007 Vpr strain. S. pombe RE007 Vpr strain, BacTiter-Glo ATP luminescence, 24 h. Potency, µM (top dose mostly 92.2 µM), without a hit: at the highest dose activity change, negative = less growth, most hits filed as inhibitors. actives 0.21% (n = 360,000). AID 651644; active = well fitted falling curve with a large enough effect; inconclusive = small, poorly fitted or top-dose-only effect; inactive = no such curve, though single readings can be large or run the other way; note: nearly all actives have a fitted effect of over 50% in size
#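 Fission yeast strain RE007, carrying one chromosomally integrated HIV-1 vpr copy, was seeded at OD 0.01 in PMG+AL medium with 23 nL pinned compound. After 24 h at 30 °C and 99% humidity, viability was read by BacTiter-Glo luminescence.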
# LmPK inh – inhibitors of Leishmania mexicana pyruvate kinase. purified LmPK, Kinase-Glo ATP luminescence, 1 h. Potency, µM (series often up to 57.5 µM), for inactives: top-dose activity change, negative = inhibition, actives largely listed as inhibitors. actives 0.37% (n = 290,000). Q27686
#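 Purified LmPK (0.1 nM) with 0.5 mM PEP and 0.1 mM ADP in imidazole buffer pH 7.2 with MgCl2/KCl, 1 h at room temperature. ATP formed was read by luciferase luminescence and normalized to no-enzyme and uninhibited controls.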
# Giardia growth – inhibitors of Giardia lamblia growth; Giardia lamblia trophozoite growth inhibition; shares compounds with Giardia FBPA inh-1; Potency, µM (titrated, usually from 57.5 µM), for the others: at the top dose activity change, negative = inhibition, most hits filed as inhibitors; actives 5% (n = 1,500);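 note: trophozoites exposed to compound for 48 h at 37 °C; nearly all actives have a fitted effect of over 70% in size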
# Mammal cell tox – toxic to mammalian cells in Giardia aldolase counter-screen; shares compounds with Giardia FBPA inh-1; mammalian cell viability counter-screen, qHTS; Potency, µM (doses to about 57.5 µM), inactives show at the highest dose viability change, negative = toxicity, most hits filed as inhibitors; actives 4% (n = 1,500);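 note: Chinese hamster ovary cells used as mammalian cytotoxicity surrogate; viability measured as cellular ATP by luminescence; compound exposure lasted 48 h before reading; nearly all actives have a fitted effect of over 60% in size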
# Giardia FBPA inh-2 – confirmation of Giardia fructose-bisphosphate aldolase inhibitors; shares compounds with Giardia FBPA inh-1; purified Giardia aldolase enzyme activity, qHTS; Potency, µM (titrated, usually from 57.5 µM), inactives show top-dose activity change, negative = inhibition, usual class: inhibitors; actives 5% (n = 1,500); AID 2787; note: nearly all actives have a fitted effect of over 45% in size
# Rabbit aldolase – rabbit FBP aldolase inhibition by Giardia aldolase hits; Potency, µM (top dose mostly 57.5 µM), for the others: at the highest dose activity, negative = inhibition, hits mostly inhibitors; actives 4% (n = 1,500); AID 2794; shares compounds with Giardia FBPA inh-1; Rabbit muscle FBPA enzyme inhibition, selectivity counter-screen; note: nearly all actives have a fitted effect of over 60% in size
# Target sequence (P00883 whole entry, looked up): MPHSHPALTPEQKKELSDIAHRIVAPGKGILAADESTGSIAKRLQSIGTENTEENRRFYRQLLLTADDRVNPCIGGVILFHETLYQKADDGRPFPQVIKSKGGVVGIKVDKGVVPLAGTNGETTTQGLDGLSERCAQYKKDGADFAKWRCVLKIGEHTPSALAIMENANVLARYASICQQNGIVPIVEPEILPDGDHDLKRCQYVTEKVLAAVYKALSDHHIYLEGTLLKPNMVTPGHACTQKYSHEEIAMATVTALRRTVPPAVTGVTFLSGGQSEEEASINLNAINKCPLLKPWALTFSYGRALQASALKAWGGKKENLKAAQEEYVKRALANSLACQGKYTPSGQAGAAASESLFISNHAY
# GAPDH coupling – GAPDH inhibition flagged for Giardia aldolase hits. shares compounds with Giardia FBPA inh-1. GAPDH coupling enzyme counterscreen, biochemical, qHTS. Potency, µM (top dose mostly 57.5 µM), for inactives: at the top dose activity change, negative = inhibition, actives largely listed as inhibitors. actives 6% (n = 1,500). AID 2795; note: nearly all actives have a fitted effect of over 55% in size
# Numbers without * were called inactive; ? = inconclusive; / = not tested or not shown; [ ] = another dose, or the depositor's remark. A selection: hits, their analogues and other compounds. The true share with any hit is near 3.3%. Unless noted, calls come from the whole dose curve; as a rule, active = well fitted curve in the direction sought with a large enough effect; inconclusive = small, poorly fitted or top-dose-only effect, or another doubt; inactive = no such curve, though single readings can be large; an effect the other way counts as inactive or inconclusive. % is set by controls: 0 for no effect and ±100 for the full control effect; potency is the fitted concentration of half-maximal effect.
SMILES,Giardia FBPA inh-1,Sm TGR inh,Tb PYK inh,RE007 growth inh,LmPK inh,Giardia growth,Mammal cell tox,Giardia FBPA inh-2,Rabbit aldolase,GAPDH coupling
CN1CCCC(C(=O)c2ccc(-c3ccccc3)cc2)C1 (configuration not stated),9%,-9%,-17%,-11%,-2%,/,/,/,/,/
CCOC(=O)N1CCN(c2cc(NCCO)c([N+](=O)[O-])c3nonc23)CC1,-22%,-4%,-2%,4%,-8%,/,/,/,/,/
Fc1cccc(-c2cc3nc4c(c(N5CCOCC5)n3n2)CCCC4)c1,1%,0%,-12%,2%,-3%,/,/,/,/,/
C=CCSc1nc2c(C(=O)OCC)nnn2c2ccccc12,8%,2%,-8%,6%,3%,/,/,/,/,/
Cc1cc(/C=C2\C(=O)NC(=O)N(c3ccc(F)cc3)C2=O)c(C)n1-c1cccc(C(=O)O)c1,-11%,?,-18%,3%,7%,/,/,/,/,/
CCOCCCN(Cc1ccco1)S(=O)(=O)c1cc2c(cc1C)NC(=O)CO2,/,0%,1%[15.4 µM],/,/,/,/,/,/,/
N#Cc1c(C#N)c(O)c2ccccc2c1O,20µM*,?,?,-14%,-4%,?,-7%,?,?,?
C[n+]1cccc2c(Br)ccc([O-])c21,0.18µM*,45µM*,-10%,-20%,-6%,20µM*,-16%,4µM*,13µM*,4.5µM*
O=C(NCc1noc2ccccc12)N1CCN(c2ccccc2)CC1,/,4%,-13%,/,/,/,/,/,/,/
O=C(Nc1ccccc1)Nn1cnnc1,8%,2%,1%,-9%,5%,/,/,/,/,/
Cn1c(C(=O)N(Cc2ccccc2)Cc2cccs2)cc2sccc21,3%,1%,0%,-4%,-3%,/,/,/,/,/
NC(=O)C1(N2CCCCC2)CCN(C(=S)Nc2ccc(S(N)(=O)=O)cc2)CC1,7.9µM*,-19%,?,-6%,2%,87%,-3%,-23%,-15%,-20%
COc1ccc(-c2nn(CCC(=O)O)cc2/C=N/NC(N)=S)cc1,16µM*,17%,-6%,9%,-1%,3%[10.4 µM],18%,1%,2%,11%
COC(=O)c1c(-c2ccc(OC)c(OC)c2)csc1N,18µM*,3%,12%,-11%,4%,-30%,-13%,?,-13%,-12%
CN1CCN(Cc2c(F)cccc2Cl)CC1,25µM*,-1%,3%,-1%,2%,72%,14%,-3%,-6%,?
COc1ccc(CNC(=O)c2ccc(C)cc2)cc1,0%,/,/,/,/,/,/,/,/,/
Cc1no[n+]([O-])c1COc1cccc(/C=N/Nc2nncn2N)c1,14µM*,-24%,-5%,8%,0%,39%,8%,18µM*,?,20µM*
O=C(O)C1Nc2c(C(F)(F)F)ccc(Cl)c2C2C=CCC12 (configuration not stated),5%,?,?,/,-4%,/,/,/,/,/
Cc1nnc(SCC2=C(C(=O)O)N3C(=O)C(NC(=O)c4cc(F)c(F)cc4Cl)C3SC2)s1 (configuration not stated),20µM*,16µM*,8%,-3%,1%,?,-3%,2%,11%,9%
COc1ccc(CN2CCN(CCCc3ccccc3)C(CCO)C2)c(O)c1 (configuration not stated),0%,?,4%,-11%,-1%,/,/,/,/,/
COc1ccc(NC(C)=O)cc1NC(C)c1nc2sc(C)c(C)c2c(=O)[nH]1 (configuration not stated),8.9µM*,-1%,2%,2%,7%,-3%[10.4 µM],-2%,?,?,?
O=C1NC(C(=O)O)=CC(c2ccc([N+](=O)[O-])cc2)N1 (configuration not stated),18µM*,-8%,-6%,2%,1%,25%,20%,-10%,-12%,1%
CN1CCN(c2ccccc2NC(=O)Cc2ccc(Cl)cc2)CC1,-3%,2%,-10%,10%,-6%,/,/,/,/,/
COC(=O)c1ccc(NC(=O)CN2CCN(CC#N)CC2)cc1,25µM*,-1%,2%,3%,1%,-5%[38.3 µM],14%,1%,-2%,2%
COC(=O)[C@H]1C[C@@H]1[C@H](NS(=O)(=O)c1ccc2ccccc2c1)c1ccccc1,-1%,-14%,-1%,-10%,1%,/,/,/,/,/
SMILES,Giardia FBPA inh-1,Sm TGR inh,Tb PYK inh,RE007 growth inh,LmPK inh,Giardia growth,Mammal cell tox,Giardia FBPA inh-2,Rabbit aldolase,GAPDH coupling
COCCCN1C(=O)c2ccc(C(=O)O)cc2C1=O,12%,-4%,1%,-4%,-10%,/,/,/,/,/
COc1ccccc1CNC1CCCc2ccccc21 (configuration not stated),16µM*,-11%,2%,-11%,-6%,?,0%,3%,4%,10%
COc1ccc2[nH]c(C(=O)Nc3ccc(C)c(F)c3)cc2c1,-7%,11%,-9%,6%,0%,/,/,/,/,/
CC1(C)Cc2sc3c(=O)[nH]c(=S)[nH]c3c2CO1,10µM*,-9%,?,38%,-7%,-5%[38.3 µM],5%,-7%,12%,4%
COc1cc(CN2CCC(C(=O)NC3CCCC3)CC2)cc(OC)c1O,18µM*,8.9µM*,7%,-1%,-3%,7%,-12%,4µM*,?,?
COC(=O)c1c(NC(=O)Cc2ccccc2)sc2c1CCN(C(C)C)C2,11µM*,7%,-2%,5%,-3%,17%,-3%,2%,5%,9%
CC(CN1CCCC1)OC(=O)c1cccc(F)c1 (configuration not stated),18µM*,?,3%,-16%,-7%,9%[10.4 µM],18%,11%,13%,-8%
CN(Cc1ccccc1)C(=S)NC(=O)c1cccs1,13µM*,-22%,?,?,0%,?,-20%,2%,8%,13%
COc1cc(OC)c(OC)cc1CN1CCCC(C(=O)N2CCCC2)C1 (configuration not stated),28µM*,-23%,0%,-12%,5%,26%,4%,2%,2%,7%
COc1ccccc1CNC(=O)COC(=O)/C=C/c1cccs1,-5%,-3%,-2%,8%,-2%,/,/,/,/,/
Cn1c(=S)c2[nH]c(SCCN3CCCC3)nc2n(C)c1=O,11µM*,40µM*,-18%,/,4%,11%[10.4 µM],19%,1%,-3%,2%
